Source: PubChem BioAssay
SKN-1 inh – blocks SKN-1 activity in C. elegans; C. elegans VP596 Pgst-4::GFP/RFP ratio, acrylamide-induced, 24 h; inhibition, % at 21.8 µM; 360,000 tested, 0.49% active; AID 624304;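 active means interference check ratio from 0.5 to 1.5 plus GFP to RFP signal ratio inhibition reaching or exceeding a fixed threshold, cut at about 30% in these data, passing the limit was not always enough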
M1 ag – activates human CHRM1 receptor. P11229. CHO-K1 hM1, Fluo-8 calcium fluorescence, agonist mode; 0% DMSO, 100% acetylcholine EC100. activation, % at 3 µM. 360,000 tested, 0.33% active;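 active means activation above the run's mean compound activation plus 3 SD, cut at about 16% in these data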;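 further: peak over basal fluorescence ratio within a 140 s kinetic read after compound addition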
Target sequence (P11229 whole entry, looked up): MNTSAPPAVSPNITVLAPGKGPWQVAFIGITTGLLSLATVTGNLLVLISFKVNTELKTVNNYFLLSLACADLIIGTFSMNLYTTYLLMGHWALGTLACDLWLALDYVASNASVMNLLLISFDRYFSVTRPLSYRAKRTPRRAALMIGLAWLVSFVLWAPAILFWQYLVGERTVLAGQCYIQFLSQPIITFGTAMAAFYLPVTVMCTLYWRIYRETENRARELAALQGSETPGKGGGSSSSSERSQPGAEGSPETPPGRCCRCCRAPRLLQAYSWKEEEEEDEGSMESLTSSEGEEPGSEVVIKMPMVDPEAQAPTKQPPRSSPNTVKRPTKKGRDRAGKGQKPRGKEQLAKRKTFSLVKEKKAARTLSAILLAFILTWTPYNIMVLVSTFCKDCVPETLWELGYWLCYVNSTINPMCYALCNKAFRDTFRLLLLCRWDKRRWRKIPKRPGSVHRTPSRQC
M1 PAM – human CHRM1 positive allosteric modulation | AID 588819 | 360,000 tested, 0.088% active | CHO-K1 hM1, Fluo-8 calcium fluorescence, ACh EC20; 0% = ACh EC20, 100% = maximal ACh | activation, % at 3 µM | P11229; in the data active means activation above about 19%, passing the limit was not always enough
Myeloid diff 2 – myeloid differentiation induction; ER-HoxA9 myeloid progenitors, lysozyme-GFP differentiation, flow cytometry; calls only at 10 µM; 360,000 tested, 1% active;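 active means normalized GFP-positive differentiation at or above the plate's own cutoff, the solvent-only control mean plus 3 SD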;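 further: cells exposed to compound for four days before flow analysis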
ATG4B inhibitor – blocks human ATG4B protease cleavage of LC3 substrate | inhibition, % at 8.33 µM | ATG4B cleavage of LC3-PLA2, NBD-HPC fluorescence, 1 h | 340,000 tested, 0.51% active; in the data active means inhibition above about 40%
CHRM1 antagonist – blocks human M1 muscarinic receptor; P11229; CHO-K1 hM1, Fluo-8 calcium fluorescence, ACh EC80 antagonist; inhibition, % at 3 µM; 360,000 tested, 1.3% active;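 active means percent inhibition above its own plate's cutoff, namely the mean of that plate's compound wells plus 3 SD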;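 further: peak over basal fluorescence ratio during 140 s after agonist addition; 0% = ACh EC80 plus DMSO and 100% = DMSO alone without agonist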
* = called active by the depositor; i = inactive; ? = inconclusive; nt = no result given; + = active, no number. Compounds with a hit are over-represented: about 3.5% of the library has one in this group of screens.

SMILES | SKN-1 inh | M1 ag | M1 PAM | Myeloid diff 2 | ATG4B inhibitor | CHRM1 antagonist
O=C(CN1C(=O)NC2(CCCC2)C1=O)Nc1ccccc1N1CCCC1 | 14.0 | -1.5 | 11.9 | i | -0.9 | -15.2
CCCCn1c(/N=C/c2ccc(N(C)C)cc2)nc2ccccc21 | 7.6 | 2.3 | 20.7* | i | 16.9 | -23.4
CCOC(=O)N1CCC(N2Cc3cccc(C(=O)NCc4ccccn4)c3C2=O)CC1 | 10.4 | -10.3 | -22.0 | i | -7.4 | 27.7*
N#CCC(=O)N1CCN(C(c2ccccc2)c2ccccc2)CC1 | 9.9 | -8.8 | -4.3 | i | 0.0 | 2.8
CCc1nc2ccc(C(=O)N3CCN(c4cccc(C(F)(F)F)c4)CC3)cc2nc1CC | -3.8 | -5.5 | -22.9 | i | 3.6 | 47.0*
CC(Oc1ccccc1Cl)C(=O)Nc1ccc(S(=O)(=O)N2CCCC2)cc1 (stereo not drawn) | 16.8 | -3.5 | -26.6 | i | -3.9 | 90.6*
COc1ccc(NC(=O)/C(C#N)=C\c2ccc(N3CCOCC3)o2)cc1 | 4.3 | 69.4* | -35.9 | i | -11.9 | 31.1*
COc1cc(OC)cc(-c2ncc3ccccn23)c1 | 4.5 | -1.2 | 1.0 | i | -0.2 | -2.4
O=[N+]([O-])c1ccc(COc2ncnc3ccccc23)cc1 | 10.2 | -3.3 | 9.3 | i | -3.4 | 3.1
CC(CCc1ccc(O)cc1)N(C)CCc1ccccc1 (stereo not drawn) | -4.0 | -13.9 | -29.9 | i | 2.4 | 55.9*
S=C(NCc1ccccn1)Nc1cccc(Cl)c1 | 12.7 | -0.4 | 4.8 | i | -3.5 | -0.2
CCCNC(=O)CN(C)S(=O)(=O)c1ccc(F)cc1 | 3.0 | -1.3 | 3.9 | i | -18.9 | 3.0
O=C1/C(=C\c2cccc([N+](=O)[O-])c2O)SC(=S)N1Cc1ccccc1 | 15.5 | 0.3 | 8.2 | i | 46.8* | -7.5
CCOCCn1ccc2c(OCC(=O)Nc3ccc(OC)c(OC)c3)cccc2c1=O | -2.6 | 1.6 | -12.6 | i | -1.3 | 8.3
O=C1C=C(c2ccc(F)nc2)CCC1 | -10.7 | -4.1 | 7.4 | i | 0.5 | -0.4
COc1ccc(NS(=O)(=O)c2cc(NC(=O)C3CC3)ccc2N2CCOCC2)cc1 | 9.5 | -6.1 | 7.6 | i | -4.3 | 0.2
CCOc1ccc(N=Nc2c(=O)[nH]n3c(=O)c4c([nH]c23)CCCC4)cc1 | 26.0 | -1.1 | 4.5 | + | 10.6 | -4.5
Cc1nc2nc(SCC(=O)NCCCN3CCCCCC3)nn2c(C)c1Cc1ccccc1Cl | 19.9 | -5.4 | -23.7 | i | -2.2 | 100.2*
Cc1cccc(-c2noc(CN(C(=O)c3c(-c4ccccc4Cl)noc3C)C(C)C)n2)c1 | 11.8 | -6.9 | -7.1 | i | -1.8 | 2.2
Cc1c(NC(=O)/C(=C/c2cccs2)c2cccs2)c(=O)n(-c2ccccc2)n1C | 9.8 | -11.4 | -26.6 | i | 9.1 | 53.8*
Oc1ccccc1-c1csc(-c2ccccc2)n1 | 19.4 | -5.4 | -2.7 | i | 6.9 | 5.9
CCN(CC)c1ccc2cc(-c3nnc(-c4ccncc4)o3)c(=O)oc2c1 | -37.3 | 21.6* | -4.3 | + | -63.3 | 7.8
Cc1c(Cl)cccc1NS(=O)(=O)c1cccc2nsnc12 | -1.5 | -4.4 | 1.8 | i | 3.8 | -13.0
CC1CCN(CCCCOc2ccc(C(=O)c3ccccc3)cc2)CC1 | 1.6 | -2.8 | -24.0 | i | -2.9 | 55.3*
CCCCn1c(N)c(N(CCC(C)C)C(=O)c2cccc(-n3cnnn3)c2)c(=O)[nH]c1=O | 6.6 | -1.2 | 0.0 | i | -13.1 | -9.1
SMILES | SKN-1 inh | M1 ag | M1 PAM | Myeloid diff 2 | ATG4B inhibitor | CHRM1 antagonist
COc1cccc(NC(=O)CN(C)C(=O)c2cc(-c3ccc(F)cc3)nc3ccccc23)c1 | 6.3 | -0.5 | -5.8 | i | -25.9 | 27.3*
COc1ccc(CNC(=O)CSc2nnc(NC(=O)c3ccccc3F)s2)cc1 | 12.1 | -2.6 | 9.7 | i | 6.5 | -1.3
O=C(CCCOc1ccc(Cl)cc1Cl)NC(Cc1ccccc1)C(=O)O (stereo not drawn) | -1.7 | -6.8 | 5.5 | i | -6.6 | -4.5
CCOC(=O)c1ccccc1N/C=C/C(=O)c1cccs1 | 22.5 | -8.7 | 2.8 | i | 11.5 | -19.1
O=C(Nc1cccc(/C=C/c2ccccn2)c1)c1ccc(-n2cncn2)c([N+](=O)[O-])c1 | 11.3 | 1.1 | -8.4 | i | -19.6 | 20.4*
COc1cc(F)ccc1S(=O)(=O)N1CCN(C23CC4CC(CC(C4)C2)C3)CC1 | -6.6 | -4.5 | 2.1 | i | -15.9 | 1.4
O=S(=O)(Nc1ccccc1)c1ccc(NS(=O)(=O)c2c(F)cccc2F)cc1 | 9.6 | -7.5 | 3.4 | ? | -5.0 | -8.4
O=C(CCC(=O)N1CCN(Cc2ccc(F)cc2)CC1)Nc1nnc(C2CCCCC2)s1 | 10.2 | -0.2 | -5.5 | i | -0.8 | 16.8
COc1ccccc1NS(=O)(=O)c1ccc(O)c(C(=O)OCC(=O)N2c3ccccc3CC2C)c1 (stereo not drawn) | -4.6 | -3.4 | 2.1 | + | 2.4 | -1.1
COc1ccc2c3c(cccc13)C(=O)CC2 | 49.7 | 119.0* | -21.4 | ? | -68.0 | 30.6
Cc1csc(=O)n1CCC(=O)OC(C)C(=O)NCc1ccccc1 (stereo not drawn) | 0.3 | -2.9 | 9.8 | i | 5.2 | -19.4
CCOc1ccc(Oc2ccc(C(F)(F)F)cc2NC(=O)C2=COCCO2)cc1 | -0.6 | -2.0 | 1.6 | i | -0.2 | -1.1
COc1ccc(C)cc1S(=O)(=O)N(CC(=O)NCc1ccc(Cl)cc1)Cc1ccccc1 | 13.0 | -5.4 | -4.8 | + | -5.7 | -1.3
CCOc1cc(C2NC(=O)c3ccccc3O2)ccc1OC (stereo not drawn) | 2.8 | -3.0 | 9.3 | i | 3.0 | -8.8
Cc1ccc([C@H]2C(C(=O)O)=C[C@@H](CC3CCCC3)N2S(=O)(=O)c2ccc(C)cc2)cc1 | -6.6 | -6.8 | 1.2 | i | 5.4 | -1.8
COc1ccccc1C(CNC(=O)COc1cc(C)ccc1Cl)N1CCCC1 (stereo not drawn) | 1.3 | -7.0 | -26.3 | i | -0.7 | 61.8*
O=C(NC1CCCCCC1)c1ccc([N+](=O)[O-])s1 | 11.5 | -5.2 | 0.8 | i | 9.8 | -5.9
Fc1cccc(Cc2c(C3CCCCC3)nc3c4ccccc4ccn23)c1 | 9.2 | nt | nt | i | nt | nt
CCCCN(CCCC)CCNC(=O)CN1C(=O)CSc2ccc(S(=O)(=O)N3CCOCC3)cc21 | -7.0 | -5.8 | -23.6 | i | -7.9 | 86.5*
Fc1ccccc1-c1nc(-c2ccc(Br)o2)no1 | 72.0* | -4.0 | -0.3 | i | 13.1 | -10.7
